Results as given in ChEMBL document CHEMBL3988442, “University of Dundee, Small-Polar-MMV Screening Library” (2021).

Target: T1, Aspartate--tRNA(Asp/Asn) ligase (Mycobacterium tuberculosis (strain ATCC 25618 / H37Rv)) (UniProt P9WFW3); note: in the data most compounds retested in dose-response had high values
T1 sequence (whole entry): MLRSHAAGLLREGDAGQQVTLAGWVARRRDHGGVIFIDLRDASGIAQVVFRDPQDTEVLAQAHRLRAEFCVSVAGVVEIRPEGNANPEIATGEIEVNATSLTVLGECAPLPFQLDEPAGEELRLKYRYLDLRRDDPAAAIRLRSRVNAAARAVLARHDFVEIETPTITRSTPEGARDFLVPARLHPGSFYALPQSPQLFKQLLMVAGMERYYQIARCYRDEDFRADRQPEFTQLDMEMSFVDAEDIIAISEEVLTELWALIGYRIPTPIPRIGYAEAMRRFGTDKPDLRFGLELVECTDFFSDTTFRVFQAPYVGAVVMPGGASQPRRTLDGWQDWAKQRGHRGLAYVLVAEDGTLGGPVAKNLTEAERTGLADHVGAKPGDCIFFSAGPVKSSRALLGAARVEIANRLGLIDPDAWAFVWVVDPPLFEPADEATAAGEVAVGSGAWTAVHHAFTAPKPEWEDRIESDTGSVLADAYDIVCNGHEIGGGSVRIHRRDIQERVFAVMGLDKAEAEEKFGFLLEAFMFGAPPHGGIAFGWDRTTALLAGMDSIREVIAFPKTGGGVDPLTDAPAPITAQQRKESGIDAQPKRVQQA
Experiment: Assay for Asp RNA synthetase-1 from Mycobacterium tuberculosis
Assay type: functional
Set-up: scale not given: direction of the effect not stated beside the values
Conditions: 30 µM

| Structure (SMILES) | Percent Effect [%] |
| --- | --- |
| O=C(NCc1nn(-c2ccccc2)c2c1CCC2)N1CCSCC1 | -2.32 |
| Cc1nn(C)c(N2CCOCC2)c1CNC1CCOc2ccccc21 (stereo not given) | -2.83 |
| N#Cc1cc(NC(=O)c2ccsc2)ccc1N1CCC(O)CC1 | 3.33 |
| Cc1ccc(S(=O)(=O)NC(=O)c2c(C)noc2C(C)C)cc1C | 1.59 |
| CCc1cnc(N2CCC(=O)N(CC3CC3)C(C(C)C)C2)nc1 (stereo not given) | 1.33 |
| CCN1CCC2(CC1)CC(NC(=O)NC)c1cc(C)ccc12 (stereo not given) | -5.21 |
| Cc1nc(C)n(CC2CN(Cc3cccc4c3OCCO4)CCO2)n1 (stereo not given) | -4.36 |
| COc1cc(N2CCCC(c3nccn3Cc3cscn3)C2)nc(N)n1 (stereo not given) | -2.33 |
| CCN(CC1CCOC1)C(=O)c1cccnc1N1CCOCC1 (stereo not given) | -1.66 |
| O=C(NCC(O)c1ccccc1Cl)c1cccc(-n2cnnn2)c1 (stereo not given) | 7.85 |
| O=C(N[C@@H]1CN(c2ncccn2)[C@@H]2CCCO[C@@H]21)c1cnccn1 | 7.31 |
| CN(CCCc1cnn(C)c1)C(=O)C1COc2ccccc2C1 (stereo not given) | 11.4 |
| CC(Cn1cccn1)NC(=O)N1CCN(Cc2cccs2)CC1 (stereo not given) | -5.57 |
| Cn1cccc1C(=O)N1CCC2(CC1)CN(c1ccccn1)CCO2 | 7.46 |
| Cc1nn(C)c(C)c1C1CCCN1C(=O)c1ccc(NC2CC2)nc1 (stereo not given) | 2.27 |
| COc1ccccc1C1(C(=O)NCCN2CCOCC2)CCOCC1 | 10.8 |
| Cn1cc(C2CC(=O)NC23CCN(c2ncc(F)cn2)CC3)cn1 (stereo not given) | 0.844 |
| Cc1ccc(C)c(C(NC(=O)C2CC2)c2cccnc2)c1 (stereo not given) | -0.277 |
| CCN1CC2(CCNCC2)COc2ccccc2S1(=O)=O | -1.28 |
| Cc1nnc2n1CCN(Cc1csc(CC(=O)N(C)C)n1)C2 | 2.24 |

| Structure (SMILES) | Percent Effect [%] |
| --- | --- |
| OC(CNCCn1cccn1)c1ccc(F)c(F)c1 (stereo not given) | -2.25 |
| Cn1cc(-c2nc(CN3CCc4c(ncn4C4CC4)C3)cs2)cn1 | -0.0232 |
| Cc1cccnc1NC(=O)CSc1ccc2c(c1)OCCO2 | 0.668 |
| Cc1cccc(C(=O)NCc2ccnc(N(C)C)c2)n1 | -1.33 |
| CCOCc1ncn2c1CN(C(=O)Nc1cccc(C)c1)CC2 | 1.59 |
| O=C(c1ccc(Cl)o1)N1CCCN(Cc2cscn2)CC1 | -7.87 |
| CN(Cc1cn2c(n1)CN(C(=O)CC1CC1)CC2)Cc1ccco1 | -0.868 |
| COc1ncccc1C(=O)NCC(C)Oc1cccnc1 (stereo not given) | -5.57 |
| COCCCC1(CO)CCCN(CCS(C)(=O)=O)C1 (stereo not given) | 4.17 |
| CC1CN(C)CCN1C(=O)c1ccn(-c2cccc(Cl)c2)n1 (stereo not given) | -2.06 |
| Cc1nc(C)n(CC2CCCN(CCc3ccccn3)C2)n1 (stereo not given) | -0.8 |
| Cc1ccc(NC(=O)N2CCN(Cc3noc(C4CC4)n3)CC2)cc1 | -2.14 |
| CCN(Cc1cccc2c1OCO2)C(=O)C(C)c1cccnc1 (stereo not given) | 1.18 |
| O=C(Nc1cccnc1)[C@H]1C[C@H]2OCC[C@H]2N(C(=O)c2ccsc2)C1 | 4.71 |
| O=C(c1cnccn1)N1CCc2ncnc(-c3cccnc3)c2CC1 | -2.48 |
| Cc1noc([C@@H]2C[C@H]3OCC[C@H]3N(S(C)(=O)=O)C2)n1 | -0.616 |
| Cc1cnc(CN(C)C2CCN(CCc3ccccn3)CC2)cn1 | 4.34 |
| CN(C)C1CCN(C(=O)c2ccc(Cn3ccccc3=O)o2)CC1 | 1.63 |
| O=C(c1ccno1)N1CC[C@@H]2O[C@@H](COCCN3CCCC3)CC[C@@H]21 | -0.779 |
| c1cnc(-c2nc(CN3CCOC(Cn4cncn4)C3)cs2)nc1 (stereo not given) | 9.26 |

Target: Shiga toxin 2 (Escherichia coli O157:H7) (UniProt P09385+P09386)
Experiment: E. coli 0.157:H7 Shiga Toxin SOP - stx2 screening assay
Assay type: functional
Set-up: scale not given: direction of the effect not stated beside the values
Conditions: 30 µM

| Structure (SMILES) | Percent Effect [%] |
| --- | --- |
| O=C(NCc1nn(-c2ccccc2)c2c1CCC2)N1CCSCC1 | 34 |
| Cc1nn(C)c(N2CCOCC2)c1CNC1CCOc2ccccc21 (stereo not given) | 9.33 |
| N#Cc1cc(NC(=O)c2ccsc2)ccc1N1CCC(O)CC1 | -57.5 |
| Cc1ccc(S(=O)(=O)NC(=O)c2c(C)noc2C(C)C)cc1C | 8.34 |
| CCc1cnc(N2CCC(=O)N(CC3CC3)C(C(C)C)C2)nc1 (stereo not given) | 2.92 |
| CCN1CCC2(CC1)CC(NC(=O)NC)c1cc(C)ccc12 (stereo not given) | -9.91 |
| Cc1nc(C)n(CC2CN(Cc3cccc4c3OCCO4)CCO2)n1 (stereo not given) | 23.8 |
| COc1cc(N2CCCC(c3nccn3Cc3cscn3)C2)nc(N)n1 (stereo not given) | 14.5 |
| CCN(CC1CCOC1)C(=O)c1cccnc1N1CCOCC1 (stereo not given) | 25.6 |
| O=C(NCC(O)c1ccccc1Cl)c1cccc(-n2cnnn2)c1 (stereo not given) | 2.65 |
| O=C(N[C@@H]1CN(c2ncccn2)[C@@H]2CCCO[C@@H]21)c1cnccn1 | 2.14 |
| CN(CCCc1cnn(C)c1)C(=O)C1COc2ccccc2C1 (stereo not given) | -16.4 |
| CC(Cn1cccn1)NC(=O)N1CCN(Cc2cccs2)CC1 (stereo not given) | -23.7 |
| Cn1cccc1C(=O)N1CCC2(CC1)CN(c1ccccn1)CCO2 | -7.72 |
| Cc1nn(C)c(C)c1C1CCCN1C(=O)c1ccc(NC2CC2)nc1 (stereo not given) | -36.7 |
| COc1ccccc1C1(C(=O)NCCN2CCOCC2)CCOCC1 | 21.5 |
| Cn1cc(C2CC(=O)NC23CCN(c2ncc(F)cn2)CC3)cn1 (stereo not given) | -18.9 |
| Cc1ccc(C)c(C(NC(=O)C2CC2)c2cccnc2)c1 (stereo not given) | -13.4 |
| CCN1CC2(CCNCC2)COc2ccccc2S1(=O)=O | -27.7 |
| Cc1nnc2n1CCN(Cc1csc(CC(=O)N(C)C)n1)C2 | 5.11 |

| Structure (SMILES) | Percent Effect [%] |
| --- | --- |
| OC(CNCCn1cccn1)c1ccc(F)c(F)c1 (stereo not given) | -25.7 |
| Cn1cc(-c2nc(CN3CCc4c(ncn4C4CC4)C3)cs2)cn1 | -83.4 |
| Cc1cccnc1NC(=O)CSc1ccc2c(c1)OCCO2 | -4.11 |
| Cc1cccc(C(=O)NCc2ccnc(N(C)C)c2)n1 | -8.62 |
| CCOCc1ncn2c1CN(C(=O)Nc1cccc(C)c1)CC2 | -12.7 |
| O=C(c1ccc(Cl)o1)N1CCCN(Cc2cscn2)CC1 | 6.75 |
| CN(Cc1cn2c(n1)CN(C(=O)CC1CC1)CC2)Cc1ccco1 | -5.93 |
| COc1ncccc1C(=O)NCC(C)Oc1cccnc1 (stereo not given) | -2.36 |
| COCCCC1(CO)CCCN(CCS(C)(=O)=O)C1 (stereo not given) | 0.747 |
| CC1CN(C)CCN1C(=O)c1ccn(-c2cccc(Cl)c2)n1 (stereo not given) | -4.97 |
| Cc1nc(C)n(CC2CCCN(CCc3ccccn3)C2)n1 (stereo not given) | -46.3 |
| Cc1ccc(NC(=O)N2CCN(Cc3noc(C4CC4)n3)CC2)cc1 | -9.31 |
| CCN(Cc1cccc2c1OCO2)C(=O)C(C)c1cccnc1 (stereo not given) | -4.53 |
| O=C(Nc1cccnc1)[C@H]1C[C@H]2OCC[C@H]2N(C(=O)c2ccsc2)C1 | -27.5 |
| O=C(c1cnccn1)N1CCc2ncnc(-c3cccnc3)c2CC1 | -12.4 |
| Cc1noc([C@@H]2C[C@H]3OCC[C@H]3N(S(C)(=O)=O)C2)n1 | -25.2 |
| Cc1cnc(CN(C)C2CCN(CCc3ccccn3)CC2)cn1 | 10.4 |
| CN(C)C1CCN(C(=O)c2ccc(Cn3ccccc3=O)o2)CC1 | -10.4 |
| O=C(c1ccno1)N1CC[C@@H]2O[C@@H](COCCN3CCCC3)CC[C@@H]21 | -4.5 |
| c1cnc(-c2nc(CN3CCOC(Cn4cncn4)C3)cs2)nc1 (stereo not given) | 18.3 |
